Assay outcomes (PubChem BioAssay)
FLuc modulator: qHTS profiling assay for firefly luciferase inhibitor/activator using purifed enzyme and Km concentrations of substrates (counterscreen for miR-21 project). purified FLuc, Km substrates, luminescence inhibition. AID 588342, 2011. 360,000 compounds, 6.9% hits. Potency, µM (highest dose often 57.5 µM), inactives show at the highest dose activity change, negative = inhibition, actives largely listed as inhibitors;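 note: plate controls were vehicle for no effect and reference inhibitor for full effect; nearly all actives have a fitted effect of over 55% in size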
Target sequence (P08659 whole entry, looked up): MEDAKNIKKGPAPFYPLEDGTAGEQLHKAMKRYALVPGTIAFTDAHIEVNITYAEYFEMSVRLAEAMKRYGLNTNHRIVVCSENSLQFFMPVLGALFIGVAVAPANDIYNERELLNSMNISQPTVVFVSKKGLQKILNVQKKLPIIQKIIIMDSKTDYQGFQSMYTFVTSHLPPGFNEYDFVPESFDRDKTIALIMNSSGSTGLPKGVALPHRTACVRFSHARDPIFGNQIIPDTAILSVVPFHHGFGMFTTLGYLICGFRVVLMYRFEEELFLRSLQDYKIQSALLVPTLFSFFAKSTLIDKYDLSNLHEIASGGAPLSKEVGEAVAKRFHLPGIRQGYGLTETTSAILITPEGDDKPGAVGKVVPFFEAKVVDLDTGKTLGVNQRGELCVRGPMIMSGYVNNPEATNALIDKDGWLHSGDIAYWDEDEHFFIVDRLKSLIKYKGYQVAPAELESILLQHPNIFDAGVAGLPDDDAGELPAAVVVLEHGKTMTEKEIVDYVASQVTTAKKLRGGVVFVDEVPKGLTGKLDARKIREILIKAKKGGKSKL
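Purified P. pyralis luciferase, 10 nM final, with Km-level 10 uM D-luciferin and 10 uM ATP in 50 mM Tris acetate pH 7.5, 10 mM Mg acetate, 0.01% Tween-20, 0.05% BSA; 6-point qHTS titration about 60 µM downward; luminescence read.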
SMN2 splice up: qHTS Assay for Enhancers of SMN2 Splice Variant Expression | Potency, µM (series often up to 46.1 µM), inactives show at the top dose activity change, positive = activation, hits mostly activators | HEK293 SMN2-luciferase splicing reporter, luminescence, 30-36 h | AID 1458, 2008 | 210,000 compounds, 2.8% hits; note: % of control where 0% means no effect; nearly all actives have a fitted effect of over 55% in size
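qHTS luciferase splicing reporter: luminescence rises when SMN2 exon 7 is included in transfected HEK293 cells. Compound exposure lasted 30-36 h at 37C, with 4.5 mM final sodium butyrate as control, followed by a ONE-Glo read.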
NPC1 prom act: qHTS Assay for NPC1 Promoter Activators; Huh7 NPC1 promoter luciferase reporter, 24 h; Potency, µM (highest dose often 9.22 µM), inactives show at the top dose activation, actives largely listed as activators; 320,000 compounds, 2.4% hits; note: % of control where 0% means no effect; nearly all actives have a fitted effect of over 60% in size
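Readout is luciferase luminescence, reflecting NPC1 promoter activation in stably transfected Huh7 cells after 24 h compound exposure at 37 °C in reduced-serum medium with 10% FBS.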
ELG1 DNA repair: qHTS screen for small molecules that inhibit ELG1-dependent DNA repair in human embryonic kidney (HEK293T) cells expressing luciferase-tagged ELG1; HEK293T ELG1-luciferase reporter, luminescence, 16 h; DNA damage induced by 5-fluorouridine; 330,000 compounds, 2.3% hits; Potency, µM (series often up to 46.1 µM), for inactives: at the top dose activity change, negative = inhibition, most hits filed as inhibitors; note: % is set by controls: 0 for no effect and ±100 for the full control effect; nearly all actives have a fitted effect of over 55% in size
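Luminescence from the luciferase reporter, measured 30 min after ONE-Glo reagent at room temperature, was the read-out. Beforehand, 2,000 cells per well were exposed for 16 hr at 37 °C to 5-fluorouridine together with compound or vehicle.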
Rab9 prom act: qHTS Assay for Rab9 Promoter Activators; Potency, µM (highest dose often 9.22 µM), for the others: at the top dose activation, negative = inhibition, most hits filed as activators; Huh7 Rab9 promoter-luciferase reporter, luminescence, 24 h; AID 485297, 2010; 320,000 compounds, 2.8% hits; note: % of control where 0% means no effect; nearly all actives have a fitted effect of over 60% in size
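Cells were plated at 1500 per well in reduced-serum medium with 10% FBS and left 2 h. Compound in DMSO was then added for 24 h at 37 °C. Reporter signal was read by luminescence after 10 min with luciferase detection reagent.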
ELG1 genotox: qHTS screen for small molecules that induce genotoxicity in human embryonic kidney (HEK293T) cells expressing luciferase-tagged ELG1 | HEK293T ELG1-luciferase reporter, luminescence, 16 h | Potency, µM (top dose mostly 46 µM), inactives show at the highest dose activity change, positive = activation, hits mostly activators | 330,000 compounds, 1.3% hits | AID 504466, 2011; note: % of control where 0% means no effect; nearly all actives have a fitted effect of over 60% in size
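HEK293T cells expressing luciferase-tagged ELG1 were treated with compound or DMSO for 16 hr at 37°C. Luciferase activity was then read after 30 min with ONE-Glo at room temperature; rising signal flags genetic stress.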
An asterisk follows results filed as active; ? = inconclusive; / = not tested or not shown; [ ] = remark or other dose. Sampled rows, rich in hits. Any-hit rate of the full collection: about 9.3%. Calls come from the whole dose curve; as a rule, active = well fitted curve in the direction sought with a large enough effect; inconclusive = small, poorly fitted or top-dose-only effect, or another doubt; inactive = no such curve, though single readings can be large; an effect the other way counts as inactive or inconclusive. Potency is the fitted concentration of half-maximal effect.

SMILES	FLuc modulator	SMN2 splice up	NPC1 prom act	ELG1 DNA repair	Rab9 prom act	ELG1 genotox
Cc1ccc(-c2cc3nc(-c4ccccc4)cc(N4CCC5(CC4)OCCO5)n3n2)cc1	0%	-12%	3%	-30%	-3%	-3%
O=C(Cc1cccs1)Nc1cccc(-c2nc3cc4ccccc4cc3[nH]2)c1	0.85µM*	6.3µM*	1.6µM*	?	1.8µM*	?
O=C(/C=C/N1CCOCC1)c1coc2ccccc12	9.5µM*	/	1.6µM*	?	1.4µM*	?
Cc1cc(C)n(-c2cccc(Cl)c2C#N)n1	2%	/	1%	-3%	-13%	-5%
CC/C(C)=N\Nc1nc(-c2cc3cc(OC)ccc3oc2=O)cs1	17µM*	/	?	?	?	17%
O=C(CN1C(=O)S/C(=C\C=C\c2ccccc2)C1=O)NC1CCS(=O)(=O)C1 (stereo unspecified)	5.4µM*	/	2.5µM*	?	2.8µM*	7%[9.26 µM]
CC(=O)NCc1ccc(-c2nc3ccccc3s2)cc1	3µM*	14µM*	2.2µM*	?	0.63µM*	?
CCc1ccc(NC(=O)[C@H](C)NC(=O)C2CCN(C(=O)[C@@H](N)C(C)C)CC2)cc1	1%	/	0%	0%	1%	-3%
O=C(N/N=C/c1cn(-c2ccccc2)nc1-c1cc2ccccc2o1)c1ccccc1Br	15µM*	4.5µM*	3.2µM*	?	?	?
O=C(Nc1ccccc1F)n1ncc2cc(Cl)ccc21	-13%	/	29%	?	30%	4%
O=C(CCN1C(=O)COc2ccccc21)NCCCN1CCCC1	3%	/	1%	26%	-1%	0%
O=C(Nc1nc(-c2ccc(S(=O)(=O)N3CCCCCC3)cc2)cs1)c1ccccc1	1%	-29%	-7%	7.3µM*	-1%	-26%
Cn1cc(Cl)c(C(=O)Nc2nc3ccc(Cl)cc3s2)n1	3.4µM*	22µM*	2.8µM*	?	1.4µM*	?
CCOC(=O)c1ccc(-c2ccc(/C=N/NC(=O)CN(c3ccccc3Cl)S(C)(=O)=O)o2)cc1	?	11µM*	?	?	?	-6%
Cc1cc(C)nc(SCc2ccc(C(=O)N/N=C/c3ccco3)cc2)n1	-10%	10%	-3%	9%	-4%	0%
O=C(Nc1ncccc1Cl)c1cc2ccccc2o1	5.4µM*	/	2µM*	?	1.6µM*	7.3µM*
Cc1cc(N2CCOCC2)ccc1/C=C1\SC(=O)N(C(C)C)C1=O	3.8µM*	20%	1.4µM*	?	1.4µM*	?
CS(=O)(=O)c1ccc2nc(NC(=O)Nc3ccccc3F)sc2c1	0.54µM*	/	0.32µM*	?	1.1µM*	?
Cc1cc(C(=O)COc2cccnc2[N+](=O)[O-])c(C)n1-c1ccccc1	2.7µM*	-43%	3%	?	-3%	7%
Cc1nc2ccc(-c3nc4ccccc4[nH]3)cc2[nH]1	4.8µM*	2.8µM*	1.4µM*	?	0.63µM*	19%
N#C/C(=C\c1cccc([N+](=O)[O-])c1)C(=O)NCc1cccnc1	0%	28%	-3%	21µM*	0%	-17%
Cc1csc(NC(=O)c2ccc3nc[nH]c3c2)n1	4.3µM*	/	?	?	0.5µM*	11%
COc1nc(Nc2cccc([N+](=O)[O-])c2)nc(OC)n1	-1%	-6%	0%	?	-3%	3%
Cc1ccc(-c2nc(C#N)c(N3CCC(C(N)=O)CC3)o2)cc1	?	/	1%	-1%	-3%	3%
COc1ccc(NC(=O)c2cc(-c3ccccc3Cl)on2)cc1OC	7.6µM*	/	14%	?	14%	7%
SMILES	FLuc modulator	SMN2 splice up	NPC1 prom act	ELG1 DNA repair	Rab9 prom act	ELG1 genotox
COc1ccc(-c2cn3nc(SCC(=O)Nc4ccccc4F)ccc3n2)cc1	1.1µM*	/	/	/	/	/
O=C(NCCn1ccc2ccccc21)c1ccc(S(=O)(=O)N2CCCCC2)cc1	6%	-36%	-2%	?	-2%	-16%
C/C(=N\OC(=O)c1ccc(F)cc1)c1nccs1	0.67µM*	-6%	-4%	11%	3%	-1%
O=C(N/N=C/c1cccc(OC2CSC2)c1)c1ccccc1O	6.7µM*	9%	10%	?	11%	2%
COc1ccc(N(CC(=O)N/N=C/c2ccc3c(c2)OCO3)S(=O)(=O)c2ccccc2)cc1	-6%	2%	-2%	10%	0%	0%
Cc1ccnc(NC(=O)CCNC(=O)c2ccc(Cl)cc2)c1	1%	/	4%	2%	-3%	11%
O=C(COc1ccc(F)cc1)Nc1ccc2nc(SCc3ccccc3)sc2c1	-10%	/	/	/	/	/
COc1cc(/C=C2/C(=O)N(c3ccc(C(=O)O)cc3)N=C2C)cc(OC)c1O	?	/	-3%	-5%	0%	0%
COc1cccc(C(=O)Nc2ccc(NC(=O)c3ccco3)nc2)c1	21µM*	?	?	?	4.5µM*	19%
Cn1c(=O)c2c(ncn2CC(=O)N2CCN(C(=O)c3ccco3)CC2)n(C)c1=O	-1%	1%	0%	11%	-5%	0%
CN(C)c1ccc(-c2nc(N3CCNCC3)c3ccccc3n2)cc1	/	11µM*	/	/	/	/
COc1ccc(NCC(=O)N/N=C/c2ccc3c(c2)OCCO3)cc1	19µM*	?	2%	-1%	-3%	-1%
O=C(c1ccc(-n2nc(C(F)(F)F)c3c2CCCC3)cc1)N1CCOCC1	-1%	-1%	-7%	5.2µM*	-5%	-3%
O=C(NC1=NCCS1)c1sc2cc(Cl)cc(Cl)c2c1Cl	-13%	-3%	0%	25%	2%	3%
COc1ccc(OC)c(-c2cc(C(=O)N3CCN(c4ccccc4)CC3)no2)c1	8%	-1%	-5%	-16%	-1%	-5%
O=C(NC(=S)Nc1ccccc1O)c1ccc(-c2ccc(Cl)cc2)o1	4%	-5%	-2%	-2%	-8%	4%
COc1ccccc1/C=C/C(=O)Nc1nc(N)n(-c2ccccc2)n1	19µM*	/	-2%	?	0%	-1%
CCc1ccc(NC(=O)c2ccc(C3SCC(=O)N3CCc3ccccc3)cc2)cc1 (stereo unspecified)	-12%	-95%	2%	10µM*	-13%	-12%
O=C(CN1c2cccc3cccc(c23)S1(=O)=O)NCCc1ccc(F)cc1	/	/	/	0%	/	9%
